KB-V1 cytotox: kills drug-selected multidrug resistant KB-V1 cells; AID 1347076; KB-V1 MDR cells viability, CellTiter-Glo, 72 h; 3.4% of 400,000 active; Potency, µM (series often up to 46.1 µM), usual class: cytotoxic; note: nearly all actives have a fitted effect of over 60% in size
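Following 72 h at 37 degrees C with compound, KB-V1 cell viability was read by CellTiter-Glo luminescence, medium being phenol-red-free DMEM plus 10% FBS; concentration-response parameters came from normalized, curve-fitted qHTS data.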
DT40 TDP1 CPT: growth inhibition of DT40 Tdp1-/-;hTDP1 cells with camptothecin (screen for TDP1 inhibitors); chicken DT40 Tdp1-/-;hTDP1 cells + 20 nM CPT, ATP luminescence, 48 h; Potency, µM (doses to about 46.2 µM), without a hit: at the highest dose activity change, negative = growth inhibition, hits mostly inhibitors; 12% of 420,000 active; AID 686979; note: nearly all actives have a fitted effect of over 55% in size
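Chicken DT40 Tdp1-/- cells stably complemented with human TDP1 were seeded at 400 cells/well in medium containing 20 nM camptothecin, exposed to pin-transferred compounds, and grown at 37 °C for at least 48 hr. Viability was read as ATP luminescence.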
KB-3-1 tox: kills parental KB-3-1 adenocarcinoma cells; KB-3-1 viability, CellTiter-Glo ATP luminescence, 72 h; 1.4% of 400,000 active; Potency, µM (doses to about 46.1 µM), most hits filed as cytotoxic; note: nearly all actives have a fitted effect of over 60% in size
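Screening of KB-3-1 cells (DMEM, 10% FBS, phenol-red free) ran from lowest to highest compound concentration; after 72 h at 37 °C viability was read luminescently and curves fitted.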
HT1080-NT tox: kills 2HG-producing HT-1080-NT fibrosarcoma cells; Potency, µM (doses to about 46.1 µM), without a hit: at the top dose activity, negative = less viability, most hits filed as cytotoxic; 1.6% of 360,000 active; HT-1080-NT fibrosarcoma viability, CellTiter-Glo ATP luminescence, 48 h; AID 686970;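 note: NT is the 2HG producing partner of a matched IDH1 knockdown line; 0% = DMSO-treated cells and -100% = media-only wells without cells; nearly all actives have a fitted effect of over 55% in size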
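Read-out is CellTiter-Glo luminescence after 10 minutes at room temperature, following 48 hours' compound treatment of HT-1080-NT cells (750 cells/well, RPMI, 5% FBS, 37 degrees C).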
HT1080 IDH1KD tx: kills HT-1080 cells with IDH1 knockdown; HT-1080 IDH1 knockdown viability, ATP luminescence, 48 h; AID 686971; Potency, µM (titrated, usually from 46.1 µM), for the others: at the top dose activity, negative = toxicity, actives largely listed as cytotoxic; 2% of 360,000 active;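 note: 0% = DMSO wells and -100% = cell-free medium wells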
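Assay cells: HT-1080 with IDH1 knockdown, 750 per well, RPMI/5% FBS. Exposure: 48 h at 37 °C following 2 h pre-incubation. Read: CellTiter-Glo luminescence; fitted concentration-response, curve class assigned.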
TDP1 cell noCPT: qHTS for Inhibitors of human tyrosyl-DNA phosphodiesterase 1 (TDP1): qHTS in cells in absence of CPT | Potency, µM (titrated, usually from 46.2 µM), for inactives: at the top dose activity change, negative = growth inhibition, hits mostly inhibitors | 15% of 420,000 active | DT40 Tdp1-/- hTDP1 cells, no CPT, ATP luminescence, 48 h; note: nearly all actives have a fitted effect of over 55% in size
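Chicken DT40 Tdp1-/- cells complemented with human TDP1, screened without camptothecin (DMSO vehicle only), 400 cells/well. Compounds pin-transferred, cells incubated at 37 °C for at least 48 hr. Growth read as ATP-dependent luminescence (CellTiter-Glo, 30 min at RT).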
Active calls of the source: *; i = inactive; ? = inconclusive; . = no result given; [ ] = remark or other dose. Shown are actives, neighbours in structure and some others; about 19% of the full set was active somewhere. Calls come from the whole dose curve; as a rule, active = well fitted curve in the direction sought with a large enough effect; inconclusive = small, poorly fitted or top-dose-only effect, or another doubt; inactive = no such curve, though single readings can be large; an effect the other way counts as inactive or inconclusive. Unless noted, % is set by controls: 0 for no effect and ±100 for the full control effect; potency is the fitted concentration of half-maximal effect.

SMILES	KB-V1 cytotox	DT40 TDP1 CPT	KB-3-1 tox	HT1080-NT tox	HT1080 IDH1KD tx	TDP1 cell noCPT
Cn1cc(-c2nc3cnc(N4CCOCC4)nc3n(CCC#N)c2=O)c2ccccc21	.	-1.1%	.	.	.	22.8%
CCN(CC)C(=O)Cn1c(=O)n(Cc2ccc(C(=O)NCc3ccccc3Cl)cc2)c(=O)c2ccccc21	i	-3.4%	?	.	.	-16.2%
CCc1ccccc1NC(=O)c1cc2nc(-c3ccc(Br)cc3)cc(C(F)(F)F)n2n1	i	?	i	.	.	?
CCc1cccc(-n2c(C)nc3c(cnn3-c3ccc(Cl)cc3)c2=O)c1	?	5.8µM*	?	.	.	4.11µM*
Cc1ccc2[nH]c(CSc3nnc(NC(=O)c4ccccc4C)s3)cc(=O)c2c1	i	7.31µM*	i	.	.	5.8µM*
Cc1ccccc1NC(=O)CSC1=Nc2ccccc2C2=NC(CCC(=O)NCc3ccccc3)C(=O)N12 (configuration not stated)	i	-25.8%	i	.	.	?
Clc1ccc2c(SCC3CO3)c3ccccc3nc2c1 (configuration not stated)	16.4µM*	0.461µM*	?	?	18.4µM*	1.16µM*
Cc1nn(-c2ccccc2)c(N2CCCC2)c1/C=N/NC(=O)c1ccccc1O	i	?	i	-27.3%	?	?
Clc1cc(Sc2ccc(Br)cc2)nnc1-c1ccccc1	i	?	i	-14.2%	-17.7%	29.1µM*
O=C(c1ccc(N2CCOCC2)c([N+](=O)[O-])c1)N1CCCCC1	i	-10.9%	i	7.0%	5.7%	0.9%
Cc1ccc(C(=O)c2oc3ccccc3c2N)cc1	i	16.4µM*	i	?	-23.7%	?
CC(=O)c1cccc(-c2ccnc3c2CC(C(=O)Nc2ccc(F)c(Cl)c2)O3)c1 (configuration not stated)	20.6µM*	18.4µM*	?	?	?	20.6µM*
COc1cc(NC(=O)C/C(C)=N/NC(=O)C(=O)NCCO)c(OC)cc1Cl	i	?	i	-8.1%	8.7%	-25.9%
COc1ccccc1Nc1nc(C)nc2c1oc1ccccc12	?	14.6µM*	i	?	-27.7%	9.2µM*
CC1(C(=O)O)CCCN1C(=O)c1ccccc1OC(F)(F)F (configuration not stated)	i	-19.0%	i	15.1%	6.4%	-6.4%
COc1cc(OC)cc(-c2nc(-c3cccc(C)c3)no2)c1	i	-19.4%	i	.	.	?
Cc1ccc2nc(SCC(=O)Nc3ccccc3N3CCOCC3)c(C#N)cc2c1	i	4.61µM*	?	?	?	3.26µM*
C[C@@H]1CN(Cc2ccc3c(c2)CN(C(=O)CCc2nc4ccc(F)cc4[nH]2)CCO3)C[C@H](C)O1	.	2.9%[9.04 µM]	.	.	.	-28.6%
CC(c1nc2ccccc2n1Cc1ccccc1)n1c(-c2cnccn2)nc2ccccc21 (configuration not stated)	?	14.6µM*	i	?	?	20.6µM*
O=C(COC(=O)c1cc(-c2ccc(Cl)s2)nc2ccccc12)NCc1ccco1	i	18.4µM*	i	?	?	16.4µM*
O=C(CN1CCN(S(=O)(=O)c2ccc(Cl)c(C(F)(F)F)c2)CC1)NC(=O)NC1CCCCC1	i	20.6µM*	i	0.7%	7.7%	?
Clc1ccc(-n2cnc3c(Cl)ncnc32)cc1Cl	i	4.61µM*	i	14.4%	14.3%	6.51µM*
CCOC(=O)/C=c1\s/c(=C\c2ccc(C(=O)OC)cc2)c(=O)n1CC(=O)Nc1ccccc1	i	16.4µM*	i	20.6%	14.5%	?
Cc1ccc(NC2=C(CC(=O)O)C(c3ccccc3)N(c3ccc(C)cc3)C2=O)cc1 (configuration not stated)	i	16.4µM*	i	-9.9%	-5.5%	?
CCCc1nc2sc3c(=O)n(N)cnc3c2c2c1CCCC2	?	11.6µM*	i	-2.0%	8.3%	9.2µM*
SMILES	KB-V1 cytotox	DT40 TDP1 CPT	KB-3-1 tox	HT1080-NT tox	HT1080 IDH1KD tx	TDP1 cell noCPT
CCOc1cccc(CC(=O)Nc2ccc3nc(N4CCCCC4)cc(C)c3c2)c1OCC	i	20.6µM*	i	.	.	?
O=C(CSc1nccn1Cc1ccc(F)cc1)NCc1ccc(F)cc1	i	?	i	.	.	?
CCC(=O)OC(OP(=O)(CCCCc1ccccc1)CC(=O)N1C[C@H](C2CCCCC2)C[C@H]1C(=O)O)C(C)C (some centres not stated)	.	8.1%	.	.	.	-5.3%
CCN(CC)c1ccc(/C=C/c2sc3ccccc3[n+]2CCCCI)cc1	?	0.631µM*	?	.	.	0.447µM*
Cc1ccc(-n2ncc(C(=O)NCCCN3CCc4ccccc4C3)c2C2CCN(C(=O)OC(C)(C)C)CC2)cc1C	i	?	i	.	.	?
CN(Cc1ccccn1)Cc1nc(Cc2ccccc2Cl)no1	i	3.5%	i	3.1%	8.0%	14.4%
COc1ccc(-n2cc(-c3ccccc3)nc2SCC(=O)Nc2ccccc2C)cc1	i	?	i	.	.	?
Clc1cccc(-c2cccc3nccn23)c1Cl	i	?	i	-15.6%	-27.4%	?
C=CCOc1cccc(C(=O)Nc2ncn[nH]2)c1	i	-9.0%	i	7.5%	15.6%	0.6%
CSc1nc(C(C)C)ccc1CNC(=O)CC(C)c1ccccc1 (configuration not stated)	?	-25.2%	i	-4.1%	-12.0%	23.1µM*
CCOc1ccc(NC(=O)c2oc3ccccc3c2NC(=O)C(C)(C)C)cc1	i	?	i	.	.	18.4µM*
COc1cc(C2Nc3ccccc3C(=O)N2Cc2ccco2)cc(OC)c1OC (configuration not stated)	i	?	i	.	.	?
COc1ccc(C(=O)c2ccc([N+](=O)[O-])cc2Cl)cc1	i	-1.3%	i	-6.1%	-0.5%	?

Compound activity (PubChem)
